# Measurements published in PubChem BioAssay (NCATS).
# “And” between values parts separate entries of the source, which are not always exact repeats. Equal entries are not always repeated. Records with an inconclusive call do not appear. Unmarked numbers belong to inactive results. The source made the active and inactive calls. The call rests on the fitted dose curve; in most records, active means well fitted curve in the direction sought with a large enough effect; inconclusive means small, poorly fitted or top-dose-only effect, or another doubt; inactive means no such curve, though single readings can be large; an effect the other way counts as inactive or inconclusive.
# Tests used:
# [1] = Quantitative highthroughput screen to assess conditional lethalithy of NOMO1 cells grown in RPMI1640 with untreated serum (RPMI+s) (AID 1963876); further: nearly all actives have a fitted effect of over 35% in size;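 on viability: 100% = DMSO wells and 0% = empty wells without cells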
# Method in brief: (§1)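 Each medium arm—HPLM with 10% dialyzed FBS, or RPMI1640 with 5 mM glucose and 10% untreated or dialyzed FBS—was screened against an 11-point, 3-fold compound titration for 48 h at 37 °C, with CellTiter-Glo luminescence as endpoint.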
# [2] = Quantitative highthroughput screen to assess conditional lethalithy of P12 Ichikawa cells grown in Human Plasma-Like Medium with dialyzed fetal bovine serum (HPLM+ds) (AID 1963879); conditions: Potency: viability; further: nearly all actives have a fitted effect of over 35% in size; on viability: series mostly up to about 46 µM
# Method in brief: as §1
# [3] = Quantitative highthroughput screen to assess conditional lethalithy of P12 Ichikawa cells grown in RPMI1640 with untreated serum (RPMI+s) (AID 1963881); conditions: Potency: viability; further: nearly all actives have a fitted effect of over 35% in size;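 on viability: series mostly up to about 46 µM; 100% = DMSO wells and 0% = empty wells without cells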
# Method in brief: as §1
# [4] = Quantitative highthroughput screen to assess conditional lethalithy of SEM cells grown in Human Plasma-Like Medium with dialyzed fetal bovine serum (HPLM+ds) (AID 1963882); further: nearly all actives have a fitted effect of over 35% in size; on viability: series mostly up to about 46 µM
# Method in brief: as §1
# [5] = Quantitative highthroughput screen to assess conditional lethalithy of SEM cells grown in RPMI1640 with unreated serum (RPMI+s) (AID 1963883); further: nearly all actives have a fitted effect of over 35% in size;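 on viability: 100% = DMSO wells and 0% = empty wells without cells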
# Method in brief: as §1
# [6] = Quantitative highthroughput screen to assess conditional lethalithy of NOMO1 cells grown in Human Plasma-Like Medium with dialyzed fetal bovine serum (HPLM+ds) (AID 1963878); further: nearly all actives have a fitted effect of over 35% in size;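 on viability: 100% = DMSO wells and 0% = empty wells on each plate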
# Method in brief: as §1
# [7] = Quantitative highthroughput screen to assess conditional lethalithy of SEM cells grown in RPMI1640 with dialyzed fetal bovine serum (RPMI+ds) (AID 1963884); further: nearly all actives have a fitted effect of over 35% in size;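 on viability: series mostly up to about 46 µM; 100% = DMSO control wells and 0% = empty wells without cells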
# Method in brief: as §1
# [8] = Quantitative highthroughput screen to assess conditional lethalithy of P12 Ichikawa cells grown in RPMI1640 with dialyzed fetal bovine serum (RPMI+ds) (AID 1963880); conditions: Potency: P12-Ichikawa viability; further: nearly all actives have a fitted effect of over 35% in size;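 on viability: 100% = DMSO wells and 0% = empty wells on each plate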
# Method in brief: as §1
# [9] = Cellular viability qHTS for adrenocortical cancer (ACC) cell line SW-13 (AID 1963989); conditions: SW-13 ACC cells viability, CellTiter-Glo, 48 h; activity (max response): stronger effect = lower value; further: nearly all actives have a fitted effect of over 65% in size;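 on activity (max response): cells grown in serum-free medium with ITS supplement; on the % scale 0 is the no-effect control and ±100 the full control effect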
# Method in brief: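 Here, serum-free SW-13 cultures were dosed up to 46 uM. Following 48 h, ATP-dependent luminescence (CellTiter-Glo) reported viable cells, and logistic modeling produced IC50 values.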
# [10] = Cellular viability qHTS for adrenocortical cancer (ACC) cell line NCI-H295R (AID 1963990); further: nearly all actives have a fitted effect of over 60% in size;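 on activity change, negative = viability loss: 0% = DMSO only wells and -100% = full killing with cytotoxic reference compound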
# Method in brief: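 Viability of NCI-H295R after 48 h of treatment (final up to 46 uM) measured through cellular ATP luminescence.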
# Potency means the concentration at half of the fitted maximal effect.
smiles,measurement,setting,value
CCC(=C(c1ccccc1)c1ccc(OCCN(C)C)cc1)c1ccccc1,Potency,[1],inactive
same,Potency,[2],inactive
same,Potency,[3],inactive
same,Potency,[4],23.5 µM (active)
C=CC(=O)Nc1cc(NC(=O)c2ccc(C)c(NC(=O)c3ccno3)c2)cc(C(F)(F)F)c1,Potency,[1],inactive
same,Potency,[2],inactive
same,Potency,[3],inactive
same,Potency,[4],inactive
same,Potency,[5],inactive
CO[C@@H](C(=O)N1Cc2[nH]nc(NC(=O)c3ccc(N4CCN(C)CC4)cc3)c2C1)c1ccccc1,Potency,[1],0.148 µM (active)
same,Potency,[6],0.0469 µM (active)
same,Potency,[4],0.132 µM (active)
same,Potency,[5],0.0743 µM (active)
same,Potency,[7],0.0833 µM (active)
CN1C(C(=O)Nc2ccccn2)=C(O)c2ccccc2S1(=O)=O,Potency,[1],11.8 µM (active)
same,Potency,[2],11.8 µM (active)
same,Potency,[8],16.6 µM (active)
same,activity (max response),[9],-11.3% and -19.8%
same,Potency,[10],inactive
CC1(C)O[C@H]2C[C@@H]3[C@H]4CCC5=CC(=O)C=C[C@]5(C)[C@@]4(F)[C@@H](O)C[C@]3(C)[C@]2(C(=O)CO)O1,Potency,[1],9.35 µM (active)
same,Potency,[2],1.48 µM (active)
same,Potency,[8],0.264 µM (active)
same,Potency,[3],0.743 µM (active)
C[C@H]1O[C@@H](n2cc(F)c(=O)[nH]c2=O)[C@H](O)[C@H]1O,Potency,[1],inactive
same,Potency,[2],inactive
same,Potency,[8],inactive
same,Potency,[3],inactive
CNC1[C@H](O)C(O[C@@H]2C(O)C(O[C@H]3O[C@H]([C@@H](C)NC)CC[C@H]3N)[C@@H](N)C[C@H]2N)OC[C@]1(C)O (stereo partly drawn),Potency,[1],inactive
same,Potency,[2],inactive
same,Potency,[8],inactive
same,Potency,[3],inactive
same,Potency,[4],inactive
same,Potency,[5],inactive
COc1ccc(-c2ccc3c(N4CCOC[C@H]4C)nc(N4CCOC[C@H]4C)nc3n2)cc1CO,Potency,[1],18.7 µM (active)
same,Potency,[2],18.7 µM (active)
O=S(=O)(N=Cc1c(O)ccc2ccccc12)c1cccs1,Potency,[1],inactive
same,Potency,[2],16.6 µM (active)
same,Potency,[8],inactive
same,Potency,[3],inactive
same,Potency,[7],inactive
COC(=O)[C@@H]1[C@H]2C[C@@H]3c4[nH]c5ccccc5c4CCN3C[C@@H]2CC[C@@H]1O,Potency,[1],0.526 µM (active)
same,Potency,[2],2.96 µM (active)
same,Potency,[8],5.26 µM (active)
same,Potency,[3],3.32 µM (active)
same,Potency,[5],inactive
same,Potency,[7],inactive
Cn1c2cc(S(C)=O)sc2c2cnn(Cc3cccc(N)c3)c(=O)c21 (stereo not drawn),Potency,[1],inactive
same,Potency,[6],inactive
same,Potency,[10],inactive
Cc1cnc(Nc2ccc(F)cc2Cl)nc1-c1c[nH]c(C(=O)N[C@H](CO)c2cccc(Cl)c2)c1,Potency,[1],1.05 µM (active)
same,Potency,[6],1.66 µM (active)
same,Potency,[9],20 µM (active)
same,Potency,[10],14.1 µM (active)
COc1cc(C(C)=O)ccc1OCCCN1CCC(c2noc3cc(F)ccc23)CC1,Potency,[1],inactive
same,Potency,[2],inactive
same,Potency,[3],inactive
same,Potency,[4],inactive
same,Potency,[5],inactive
same,Potency,[7],inactive
same,Potency,[10],inactive
CC[C@]12C=CCN3CC[C@@]4(c5cc([C@@]6(C(=O)OC)C[C@H]7C[C@@H](C(C)(F)F)CN(Cc8c6[nH]c6ccccc86)C7)c(OC)cc5N(C)[C@H]4[C@@](O)(C(=O)OC)[C@H]1OC(C)=O)[C@@H]32,Potency,[1],0.0332 µM (active)
same,Potency,[2],0.0372 µM (active)
same,Potency,[8],0.0743 µM (active)
same,Potency,[3],0.0264 µM (active)
same,Potency,[4],0.0296 µM (active)
same,Potency,[5],0.0187 µM (active)
same,Potency,[7],0.0332 µM (active)
CS(=O)(=O)c1ccc(-c2cnc(N)c(C(=O)Nc3ccccc3)n2)cc1,Potency,[1],inactive
same,Potency,[2],inactive
same,Potency,[3],8.33 µM (active)
same,Potency,[4],8.33 µM (active)
same,Potency,[5],9.35 µM (active)
same,Potency,[7],8.33 µM (active)
CC(=Cc1ccccc1)C=C1SC(=S)N(CC(=O)O)C1=O,Potency,[1],inactive
same,Potency,[2],inactive
same,Potency,[8],inactive
same,Potency,[3],inactive
same,Potency,[4],inactive
same,Potency,[5],5.9 µM (active)
same,Potency,[7],inactive
COC[C@@H](c1ccc(C(F)(F)F)cc1)N1CCN(C2(C)CCN(C(=O)c3c(C)ncnc3C)CC2)C[C@H]1C,Potency,[1],2.35 µM (active)
same,Potency,[2],inactive
same,Potency,[8],inactive
same,Potency,[3],inactive
same,activity (max response),[9],-14.2%
CC(C)(C)[C@H](NC(=O)c1ccc(N)c(Cl)c1)C(=O)N1CCC[C@@H]1C(=O)N[C@H](C#N)CC(=O)O,Potency,[1],0.105 µM (active)
same,Potency,[2],0.372 µM (active)
same,Potency,[8],1.05 µM (active)
same,Potency,[3],0.418 µM (active)
same,viability,[4],112% [at 3.51 µM]
same,viability,[5],92.8% [at 3.51 µM]
same,viability,[7],105% [at 3.51 µM]
COc1ccc2c3n(c(=NC(=O)c4cccnc4)nc2c1OC)CCN3,Potency,[1],inactive
same,Potency,[6],7.43 µM (active)
same,Potency,[4],20.9 µM (active)
same,Potency,[7],9.35 µM (active)
same,activity (max response),[9],2.77%
same,"activity change, negative = viability loss",[10],-25.5% [at 3.81 µM]
CC[C@H](CO)Nc1nc(NCc2ccccc2)c2ncn(C(C)C)c2n1,Potency,[1],inactive
same,Potency,[2],inactive
same,Potency,[8],inactive
same,Potency,[3],inactive
same,Potency,[4],inactive
same,Potency,[10],31.6 µM (active)
NC1=N[C@@]2(c3cc(NC(=O)c4ccc(F)cn4)ccc3F)COC[C@@H]2CS1,Potency,[1],0.372 µM (active)
same,Potency,[2],1.87 µM (active)
same,Potency,[8],3.32 µM (active)
same,Potency,[3],1.66 µM (active)
same,Potency,[7],inactive
N#CC(=C(N)Sc1ccccc1N)C(C#N)=C(N)Sc1ccccc1N,Potency,[1],inactive
same,Potency,[2],inactive
same,Potency,[3],inactive
CC(=O)O[C@]1(C(C)=O)CC[C@H]2[C@@H]3C=C(Cl)C4=CC(=O)[C@@H]5C[C@H]5[C@]4(C)[C@@H]3CC[C@@]21C,Potency,[1],0.59 µM (active)
same,Potency,[2],2.96 µM (active)
same,Potency,[8],2.35 µM (active)
same,Potency,[3],2.96 µM (active)
same,Potency,[4],inactive
same,Potency,[5],inactive
same,Potency,[7],inactive
CC(C)(C(=O)NCC(F)(F)C(F)(F)F)C(=O)N[C@@H]1C(=O)Nc2ccccc2-c2ccccc21,Potency,[1],0.935 µM (active)
same,Potency,[2],2.64 µM (active)
same,Potency,[3],2.96 µM (active)
same,Potency,[5],16.6 µM (active)
same,activity (max response),[9],-5.79%
same,Potency,[10],inactive
COC(=O)[C@H](c1ccccc1Cl)N1CCc2sccc2C1,Potency,[1],1.05 µM (active)
same,Potency,[2],8.33 µM (active)
same,Potency,[8],11.8 µM (active)
same,Potency,[3],9.35 µM (active)
same,Potency,[4],inactive
same,Potency,[5],inactive
same,activity (max response),[9],-22.7%
same,Potency,[10],inactive
